The list is not random: actives were taken first. Their share in the collection is about 12%.
SARS PLpro yeast = SARS-CoV PLP inhibition in yeast; S. cerevisiae expressing SARS-CoV PLpro, growth rescue; 330,000 tested, 0.19% active; AID 485353; Potency, µM (doses to about 32.9 µM), without a hit: at the top dose activity, positive = growth rescue, hits mostly activators; calls by dose curve; also: 0% is about no effect; nearly all actives have a fitted effect of over 55% in size
AmpC detergent = AmpC beta-lactamase inhibition with detergent present | P00811 | AmpC hydrolysis of nitrocefin, absorbance 480 nm, 0.01% Triton | Potency, µM (doses to about 114 µM), without a hit: at the highest dose activity change, negative = inhibition, usual class: inhibitors | 370,000 tested, 0.041% active;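 also: 0% = no-compound wells and -100% = no-enzyme wells; nearly all actives have a fitted effect of over 25% in size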
Target sequence (P00811 whole entry, looked up): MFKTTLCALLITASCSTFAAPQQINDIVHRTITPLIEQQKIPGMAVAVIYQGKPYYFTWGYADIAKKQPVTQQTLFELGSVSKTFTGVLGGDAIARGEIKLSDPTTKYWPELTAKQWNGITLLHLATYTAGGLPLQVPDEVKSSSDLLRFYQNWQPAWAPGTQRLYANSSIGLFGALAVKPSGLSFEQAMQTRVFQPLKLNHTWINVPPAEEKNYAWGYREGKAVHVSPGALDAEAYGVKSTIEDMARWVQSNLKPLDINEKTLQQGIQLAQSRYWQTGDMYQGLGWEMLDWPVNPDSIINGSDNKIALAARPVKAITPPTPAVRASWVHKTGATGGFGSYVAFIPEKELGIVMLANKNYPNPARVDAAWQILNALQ
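20 mM phosphate pH 7.0 + 0.01% (detergent screen) or 0.0001% Triton X-100; 5.3 nM AmpC reagent; cpd preinc 15 min RT; nitrocefin (800 uM stock) to start; A480 q20 s × 4 min; Activity was normalised to no-enzyme and no-compound control wells.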
Pf growth 48h = inhibits P. falciparum growth in the first generation, 48 h. P. falciparum luciferase growth in erythrocytes, 48 h. Potency, µM (top dose mostly 28.7 µM), for inactives: at the top dose activity change, negative = inhibition, actives largely listed as inhibitors. 310,000 tested, 5.9% active; also: % is scaled to controls: 0 for no effect and ±100 for the full control effect
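Firefly luciferase activity from engineered P. falciparum reports growth; inhibitors lower the luminescent signal. Cultures contained 2% hematocrit erythrocytes at 0.1% final parasitemia.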
Sm TGR block = inhibitors of Schistosoma mansoni thioredoxin glutathione reductase | Q962Y6 | purified TGR, DTNB reduction, TNB absorbance 405 nm | Potency, µM (highest dose often 114 µM), without a hit: top-dose activity change, negative = inhibition, usual class: inhibitors | 360,000 tested, 3% active; also: % is scaled to controls: 0 for no effect and ±100 for the full control effect; nearly all actives have a fitted effect of over 60% in size
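First, TGR (20 nM dispensed) and NADPH were mixed with compound. Second, a 15 min room-temperature incubation followed. Third, further NADPH and then DTNB were added to start the reaction. Finally, TNB absorbance was monitored kinetically.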
AmpC no deterg = blocks E. coli AmpC beta-lactamase in detergent-free assay | P00811 | AmpC nitrocefin hydrolysis, absorbance 480 nm, 0.0001% Triton | Potency, µM (highest dose often 57.1 µM), inactives show top-dose activity change, negative = inhibition, hits mostly inhibitors | 330,000 tested, 0.52% active;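 also: plate controls were no compound for no effect and no enzyme for full effect; nearly all actives have a fitted effect of over 20% in size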
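AmpC (5.3 nM in the dispensed reagent) in 20 mM phosphate pH 7.0 with 0.01% (detergent screen) or 0.0001% Triton X-100 was preincubated with compounds for 15 min at room temperature. Nitrocefin was then added from an 800 uM solution, and hydrolysis was followed at 480 nm.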
Pf growth 96h = inhibits malaria parasite growth, 96 h; P. falciparum luciferase reporter growth, 96 h; 320,000 tested, 6.9% active; Potency, µM (titrated, usually from 28.7 µM), for the others: top-dose activity change, negative = inhibition, actives largely listed as inhibitors; also: % is scaled to controls: 0 for no effect and ±100 for the full control effect
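Parasite growth measured via integrated firefly luciferase reporter in P. falciparum. Infected erythrocytes at 2% hematocrit, 0.05% parasitemia final were treated 96 hours at 37 C under 5% CO2, and luminescence was read.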
* hit, by the source's call; ? = inconclusive; . = no result given; [ ] = another dose, or the depositor's remark. Unless noted, calls follow the shape of the dose curve; as a rule, active = well fitted curve in the direction sought with a large enough effect; inconclusive = small, poorly fitted or top-dose-only effect, or another doubt; inactive = no such curve, though single readings can be large; an effect the other way counts as inactive or inconclusive. Potency is read from the fitted curve at half-maximal effect.

SMILES	SARS PLpro yeast	AmpC detergent	Pf growth 48h	Sm TGR block	AmpC no deterg	Pf growth 96h
CCC(C)n1c(SCC(=O)NC2CCCC2)nc2ccccc2c1=O (configuration not stated)	.	?	12µM*	-6%	-1%	?
CCC(=O)NC(C)c1nc2ccccc2n1C (configuration not stated)	-1%	3%	2%	1%	-23%	10%
Fc1ccc2c(c1)C1C=CCC1C(c1cc3c(cc1Br)OCO3)N2 (configuration not stated)	-24%	?	5.2µM*	18%	-12%	4%
CCCCNC(=O)c1cc(-c2ccc(OC)cc2)on1	-10%	?	130%	6%	12%	?
CC(C)OCCCN1CC(=O)N2C(c3cccc([N+](=O)[O-])c3)c3[nH]c4ccccc4c3C[C@H]2C1=O (some centres not stated)	1%	-9%	8.3µM*	0%	94%	?
O=C1c2ccccc2-c2c1cccc2C(=O)N1CCN(C(=O)c2ccco2)CC1	4%	?	-9%	20µM*	40%	3%
Clc1ccc(-c2c[n+](Cc3ccc(Cl)cc3Cl)c3n2CCCCC3)cc1	1%	-2%	1.7µM*	8%	71%	0.17µM*
COc1ccccc1CNC(=O)COc1ccc(S(=O)(=O)N2CCCC2)cc1	-2%	-10%	13µM*	5%	-5%	-28%
COc1ccc(N2CCN(c3ccc(NC(=O)/C=C\C(=O)O)cc3)CC2)cc1	-10%	?	3.3µM*	-2%	-14%	?
Cc1cc(C)cc(OCC(=O)N/N=C/c2ccco2)c1	-2%	1%	27%	-6%	-19%	2%
CCOC(=O)CNC(=O)c1cc2c(=O)n3cccc(C)c3nc2n1C	.	4%	.	-6%	.	.
COc1cc(C2C(C#N)=C(N)N(Nc3ccccc3)C3=C2C(=O)CC(C)(C)C3)ccc1OCc1cccc(F)c1 (configuration not stated)	8%	1%	?	5%	-27%	?
CC(=O)Nc1ccc(C(=O)Nc2nc(-c3ccccn3)cs2)cc1	1%	-9%	?	?	-2%	?
Cc1occc1C(=O)N/N=C/c1c(O)ccc2ccccc12	14%	-6%	2.6µM*	-17%	-42%	0%
O=C(O)CN1C(=O)/C(=C\c2cc(Br)ccc2OCc2ccccc2Cl)SC1=S	-1%	?	8%	?	-41%	38%
COc1ccc(CCNC(=O)CSc2nc(O)cc(=O)[nH]2)cc1OC	2%	2%	3.3µM*	-1%	-21%	43%
Cc1cccc(NC(=O)Cn2nc(-c3cccs3)ccc2=O)c1C	-1%	-12%	-4%	-1%	29%	0%
Cn1c(=O)cc(Nc2ccccc2)[nH]c1=O	6%	3%	7%	7%	-4%	?
CCCn1c(SC(C)C(=O)NCC2CCCO2)nc2cc(Cl)ccc2c1=O (configuration not stated)	.	-17%	?	-2%	15%	-21%
Cc1ccc(SC(=O)c2c([N+](=O)[O-])c(C)nn2C)cc1	-3%	-7%	-2%	5.6µM*	14%	-18%
O=C(Nc1cccc(Cl)c1)c1ccc2c(c1)CCN2S(=O)(=O)c1ccccc1	.	?	.	3%	.	.
COc1ccc(/C=C/C(=O)Nc2cccc(F)c2)cc1S(=O)(=O)N1CCOCC1	0%	-10%	?	2%	38%	6.6µM*
O=C(NCc1ccccc1CN1CCOCC1)c1ccc(-n2cccn2)cc1	-6%	.	.	.	-15%	.
COCCNC(=O)c1cn(C)c2ccccc2c1=O	2%	-1%	28%	9%	-8%	?
